Measurements published in PubChem BioAssay AID720597 (Broad Institute, 2013).
Potency and affinity values are given separately. Unmarked numbers belong to inactive results.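 How the source made its calls: active means fitted half-maximal dose no more than twice the top valid tested dose, for compounds that lower signal; inconclusive means fit invalid, or curve flat with activity between -70 and -30; inactive means potency past limit, curve flat within ±30, or signal increasing.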

Each compound was assayed against NAD-dependent protein deacylase sirtuin-5, mitochondrial (Homo sapiens) (UniProt Q9NXA8) (assay: SIRT5 deacylase inhibitors, dose response, biochemical, fluorescence imaging, cherry-pick, set 6 (AID 720597;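 further: lower AMC signal can also come from blocking the trypsin step; 0% = median of neutral control wells and -100% = median of positive control wells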)). Conditions: Purified SirT5, succinyl-peptide-AMC/trypsin fluorescence; series mostly up to 15 µM; activity change, negative = inhibition: at the top concentration.
Sequence of NAD-dependent protein deacylase sirtuin-5, mitochondrial (Homo sapiens) (Q9NXA8 whole entry, looked up): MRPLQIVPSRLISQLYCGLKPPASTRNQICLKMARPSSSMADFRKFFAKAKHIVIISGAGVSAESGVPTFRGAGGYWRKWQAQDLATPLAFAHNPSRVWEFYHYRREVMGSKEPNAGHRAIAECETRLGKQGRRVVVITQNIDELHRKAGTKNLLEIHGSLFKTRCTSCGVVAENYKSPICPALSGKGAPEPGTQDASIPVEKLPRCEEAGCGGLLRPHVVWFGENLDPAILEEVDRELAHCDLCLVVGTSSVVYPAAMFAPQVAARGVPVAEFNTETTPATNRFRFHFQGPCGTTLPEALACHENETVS

| SMILES | activity change, negative = inhibition |
| --- | --- |
| COc1ccc(S(=O)(=O)N2CCCCN3[C@H](CO)[C@H](c4ccc(C#CC(C)C)cc4)[C@H]3C2)cc1 | -7.12% |
| CCN(C[C@@H]1[C@@H](c2ccccc2)[C@H](CO)N1C(=O)C1CC1)C(=O)NC1CCCC1 | 38.9% |
| C[C@H](CO)N1C[C@H](C)[C@H](CN(C)C(=O)Nc2cc(F)ccc2F)Oc2cc(/C=C/c3ccccc3)ccc2S1(=O)=O | 27.6% [at 13.5 µM] |
| C[C@@H]1CN([C@@H](C)CO)C(=O)c2cc(NS(=O)(=O)c3ccc(Cl)cc3)ccc2O[C@@H](C)CCCCO[C@@H]1CN(C)C(=O)Nc1ccc(C(F)(F)F)cc1 | -0.902% |
| Cc1ccc(S(=O)(=O)N(C)C[C@H]2Oc3ncc(-c4ccncc4)cc3C(=O)N([C@@H](C)CO)C[C@@H]2C)cc1 | -4.75% |
| CO[C@@H]1CC[C@@H]2CCN(C)C(=O)C[C@H](c3ccccc3)CN(C)C(=O)c3cccc(C#N)c3OC[C@@H]1O2 | -15.7% |
| C[C@H]1CN([C@@H](C)CO)C(=O)c2cc(NS(=O)(=O)c3ccc(Cl)cc3)ccc2O[C@H]1CN(C)Cc1ccc(Cl)c(Cl)c1 | -3.12% |
| COc1cccc(S(=O)(=O)N(C)C[C@@H]2Oc3ncc(-c4cccc(C(F)(F)F)c4)cc3C(=O)N([C@H](C)CO)C[C@@H]2C)c1 | -26.8% |
| C[C@H](CO)N1C[C@H](C)[C@@H](CN(C)C(=O)Nc2cc(F)ccc2F)Oc2cc(/C=C/c3ccccc3)ccc2S1(=O)=O | 17.7% |
| CC(C)CC#Cc1ccc2c(c1)O[C@@H](CN(C)S(=O)(=O)c1cccc(F)c1)[C@@H](C)CN([C@H](C)CO)S2(=O)=O | -21% |
| COc1ccc(S(=O)(=O)N(C)C[C@@H]2OCCCC[C@@H](C)Oc3ccc(NS(=O)(=O)c4ccc(F)cc4)cc3C(=O)N([C@@H](C)CO)C[C@H]2C)cc1 | -22.5% |
| C[C@@H]1CN([C@H](C)CO)S(=O)(=O)c2ccc(C#Cc3cccc(F)c3)cc2O[C@H]1CN(C)S(=O)(=O)c1ccccc1F | 45.5% |
| COc1ccc(S(=O)(=O)N(C)C[C@@H]2OCCCC[C@H](C)Oc3ccc(NS(=O)(=O)c4ccc(C)cc4)cc3C(=O)N([C@@H](C)CO)C[C@@H]2C)cc1 | -30.9% |
| C[C@H]1CN([C@@H](C)CO)C(=O)c2cc(C#Cc3cccc(F)c3)cnc2O[C@@H]1CN(C)CC1CCCC1 | -7.58% |
| O=C(Nc1ccccc1F)N1CC(=O)N2[C@H](C1)[C@@H](c1ccc(C#CC3CCCC3)cc1)[C@@H]2CO | 23.2% |
| C[C@H](CO)N1C[C@H](C)[C@H](CN(C)S(=O)(=O)c2cccs2)Oc2c(NC(=O)C3CCCCC3)cccc2C1=O | -21% |
| C[C@@H]1CN([C@H](C)CO)C(=O)Cc2cc(NC(=O)Nc3ccc(F)cc3)ccc2O[C@H]1CN(C)C | -18.6% |
| CS(=O)(=O)N(CC(=O)NC1CCCCC1)c1cccc(F)c1 | -0.763% [at 16 µM] |
| O=C(c1cnccn1)N1CC(=O)N2[C@H](CO)[C@@H](c3ccc(C4=CCCCC4)cc3)[C@@H]2C1 | -5.88% |
| COc1ccc(S(=O)(=O)Nc2ccc3c(c2)C(=O)N([C@@H](C)CO)C[C@H](C)[C@H](CN(C)Cc2ccc(Oc4ccccc4)cc2)O3)cc1 | -1.06% |

| SMILES | activity change, negative = inhibition |
| --- | --- |
| CC(C)CN(C[C@H]1N[C@H](CO)[C@@H]1c1ccccc1)C(=O)C1CCCCC1 | 39.5% |
| C[C@@H]1CN([C@@H](C)CO)C(=O)c2cc(NS(=O)(=O)c3ccc(F)cc3)ccc2O[C@@H](C)CCCCO[C@@H]1CN(C)S(=O)(=O)c1ccc(Cl)cc1 | -1.29% |
| COc1ccc(NC(=O)N(C)C[C@H]2Oc3c(NS(C)(=O)=O)cccc3C(=O)N([C@@H](C)CO)C[C@H]2C)cc1 | 1.17% |
| Cc1ccc(S(=O)(=O)N(C)C[C@H]2OCc3ccccc3-c3c(n(C)c4ccccc34)C(=O)N([C@H](C)CO)C[C@H]2C)cc1 | 23.8% |
| C[C@H]1CN([C@@H](C)CO)C(=O)c2cc(C#CC3CCCCC3)cnc2O[C@@H]1CN(C)S(=O)(=O)c1cccc(F)c1 | -18.9% |
| O=C(NCC[C@@H]1CC[C@@H](NS(=O)(=O)c2cccc(F)c2)[C@H](CO)O1)C1CCOCC1 | 11% |
| COc1ccc(S(=O)(=O)Nc2ccc3c(c2)C(=O)N([C@@H](C)CO)C[C@@H](C)[C@H](CN(C)Cc2ccc(Oc4ccccc4)cc2)O3)cc1 | -10.1% |
| COc1ccc(S(=O)(=O)N(C)C[C@H]2OCCCC[C@H](C)Oc3ccc(NS(=O)(=O)c4ccc(Cl)cc4)cc3C(=O)N([C@H](C)CO)C[C@H]2C)cc1 | -2.51% |
| CN(C)C(=O)c1cccc(-c2ccc(C3[C@@H]4CN(C(=O)c5ccccn5)C[C@H]3N4)cc2)c1 (stereo not given in full) | -21.8% |
| CO[C@H](CN(C)C(=O)c1ccc2c(c1)OCO2)[C@H](C)CN([C@H](C)CO)S(=O)(=O)c1ccccc1 | -23.5% |
| CN(C)C(=O)c1cccc(-c2ccc([C@@H]3[C@@H](CO)N4CCCCN(S(C)(=O)=O)C[C@@H]34)cc2)c1 | 19.7% |
| C[C@@H]1CN([C@H](C)CO)C(=O)c2cccc(N(C)C)c2O[C@@H]1CN(C)C(=O)NC1CCCCC1 | -11.7% |
| COc1cccc(CN2[C@@H](CO)[C@H](c3ccccc3)C23CN(C(=O)C2CCCC2)C3)c1 | -11.3% |
| CN(C)Cc1cn(CC[C@H]2CC[C@@H](NC(=O)Nc3ccccc3F)[C@@H](CO)O2)nn1 | 7.23% |
| C[C@H]1CN([C@@H](C)CO)S(=O)(=O)c2ccc(C#Cc3ccc(F)cc3)cc2O[C@H]1CN(C)S(=O)(=O)c1ccc(F)cc1 | -20% |
| C[C@@H]1CN([C@H](C)CO)S(=O)(=O)c2ccc(C#Cc3cccc(F)c3)cc2O[C@@H]1CN(C)S(=O)(=O)c1ccccc1F | 40.1% |
| COc1ccc(S(=O)(=O)Nc2ccc3c(c2)C(=O)N([C@@H](C)CO)C[C@@H](C)[C@@H](CN(C)Cc2ccc(Oc4ccccc4)cc2)O3)cc1 | -0.798% |
| CCCC(=O)Nc1ccc2c(c1)OC[C@@H](C)N(Cc1ccccc1)C[C@@H](C)[C@@H](OC)CN(C)C2=O | -26.8% |
| CCS(=O)(=O)N1CC(=O)N2[C@H](CO)[C@H](c3ccc(C4=CCCCC4)cc3)[C@@H]2C1 | 19.9% |
| Cc1ccc(S(=O)(=O)Nc2ccc3c(c2)C(=O)N([C@H](C)CO)C[C@@H](C)[C@H](CN(C)Cc2ccc(Cl)c(Cl)c2)OCCCC[C@H](C)O3)cc1 | 0.114% |
